What follows are molecules tested on RPS6KA6.

Kinases covered, RPS6KA6:
C[C@@H]1CCNC(=O)c2cc3ccc(C(=O)Nc4nc5ccccc5n4CCCN(C)C)cc3n21 [BI00645435], Nc1nc(-c2cccc(Cl)c2)c(-c2ccc3ncccc3n2)s1 [GW780159X], Nc1nc(-c2ccccc2F)c(-c2ccnc3ccccc23)s1 [GW560459], Fc1ccc(-c2nn3ccccc3c2-c2ccncc2)cc1 [GW434756X]
